Our source for the inhibition values is PubChem BioAssay.

Usually inhibition stands for the relative decrease from the control value, in per cent.

Molecules are shown by their SMILES.

For this assay, the target named is PEG-3 (UniProt Q6IN02). Put plainly: inhibition of PEG-3 promoter-driven reporter – cell-based, HeLa, luciferase, CREF/GAPDH counter-screen panel, dose response (AID 624167). As to conditions: CREF/GAPDH counter-screens; HeLa PEG-Prom luciferase reporter, overnight, run 2, dose range 1, at 100 µM (top of the series) unless noted. A general note: Counterscreens check selectivity or assay interference.
PEG-3, sequence (Q6IN02 whole entry, looked up): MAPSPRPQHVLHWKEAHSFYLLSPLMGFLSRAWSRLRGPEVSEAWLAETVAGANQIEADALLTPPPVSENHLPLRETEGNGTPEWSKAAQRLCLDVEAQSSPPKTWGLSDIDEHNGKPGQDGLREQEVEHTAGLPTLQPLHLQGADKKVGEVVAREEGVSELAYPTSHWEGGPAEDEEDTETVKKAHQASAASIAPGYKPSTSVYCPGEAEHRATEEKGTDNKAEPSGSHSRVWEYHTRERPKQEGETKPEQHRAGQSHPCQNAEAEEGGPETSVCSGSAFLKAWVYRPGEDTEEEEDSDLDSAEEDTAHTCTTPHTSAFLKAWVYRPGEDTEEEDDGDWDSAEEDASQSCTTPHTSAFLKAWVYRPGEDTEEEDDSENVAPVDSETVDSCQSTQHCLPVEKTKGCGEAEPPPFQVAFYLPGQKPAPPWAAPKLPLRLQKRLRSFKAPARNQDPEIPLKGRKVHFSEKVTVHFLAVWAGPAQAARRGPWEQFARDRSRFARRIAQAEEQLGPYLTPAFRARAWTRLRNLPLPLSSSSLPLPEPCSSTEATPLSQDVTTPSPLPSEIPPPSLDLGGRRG
Regarding `O=C(Nc1ccc(CN2CCCCC2)cc1)Nc1ccc(Br)cc1Cl`, the inhibition is 101%. Regarding `COc1ccc(-c2cc(C(=O)N3CCN(c4ccccc4F)CC3)c3ccccc3n2)c(OC)c1`, the inhibition was 47.4%. With `Cc1nc(N2CCN(c3ccccn3)CC2)c2c(C)c(C(=O)Nc3ccccc3F)sc2n1`, the inhibition was 34.9%. Regarding `CCOC(=O)CN(C(=O)CSc1nnc2c(n1)[nH]c1ccc(F)cc12)c1ccccc1`, the inhibition was 99.2%.

Regarding `CN(C)CCNC(=O)/C(=C/c1ccc(-c2ccc(Cl)cc2)o1)NC(=O)c1ccccc1`, the inhibition amounted to 98.6%. The result for `C[C@@H](NCCCn1cnc2c(OCc3ccccc3)ncnc21)c1cccc2ccccc12` reads 101%; that for `c1ccc(CN2CCC(Nc3nc(-c4cccnc4)nc4ccccc34)CC2)cc1`, 94.1%; that for `COCC(C)n1c(C)cc(C(=O)COC(=O)c2cccn2C)c1C` (centres undefined), 83.3%.

Turning to `CC(C)NC(=O)NC(=O)COC(=O)c1c2c(nc3ccccc13)CCC2`, the inhibition came to 93.6%. The result for `COc1cccc(/C=C2/Sc3ccc(C(=O)NCCCN4CCCC4)cc3NC2=O)c1` reads 99%. As for `NC(c1csc(Nc2nccc(C(F)(F)F)n2)n1)C1CCCCC1` (centres undefined), the inhibition is 99.1%. Turning to `COc1cc(CNC(C)(C)CO)cc(Br)c1OCc1ccc(Cl)cc1`, the inhibition worked out at 98.9%. Consider `O=C(Nc1ccccc1N1CCOCC1)c1cc(-c2ccncc2)nc2ccccc12`, for which the inhibition is 88%. In the case of `CC(=O)Nc1ccc(Nc2nc(C)c([N+](=O)[O-])c(Nc3ccccc3)n2)cc1`, the inhibition was 93.4%.

As to `COc1ccc2c(c1OC)C(=O)N1c3ccccc3C(=O)N(c3ccccc3F)C21` (centres undefined), the inhibition is 68.7%. For `CN(C)C(=O)c1cccc(-c2cnc3c(NC=O)cc(-c4cccc(C(F)(F)F)c4)cn23)c1`, the inhibition is 93.6%. On to `CC1=NN(c2cccc(C(=O)O)c2)C(=O)/C1=C\C=C/c1ccccc1`, for which the inhibition is 99.5% [run 2, dose range 1, at 50 µM]. On to `NC(N)=N/N=C/c1ccc(Cl)cc1Cl`, for which the inhibition came out at 99.1%. For the molecule `O=[N+]([O-])c1cc(Cl)cc(/C=N\Nc2ccccn2)c1O`, the inhibition came out at 40.5%. In the case of `COCCn1c(C)cc(C(=O)CSc2nnc3ccccn23)c1C`, the inhibition amounted to 94.2%. For the molecule `CN(C)CCCN1c2ccccc2Sc2ccc3ccccc3c21`, the inhibition amounted to 98.6%. `CC(C)CC(NS(=O)(=O)OCC(Cl)(Cl)Cl)c1ccccc1` (centres undefined): the inhibition is 99.4%.

For `COC(=O)CSC1=NS(=O)(=O)c2ccccc21`, the inhibition amounted to 98%. With `Cc1ccc(C)c(OCC(O)CN2CCC(CN3C(=O)c4cccc5cccc(c45)C3=O)CC2)c1` (centres undefined), the inhibition is 96.1%. Turning to `CCC1(c2ccccc2)NC(=O)N(CC(=O)Nc2cc(S(=O)(=O)N3CCCCCC3)ccc2OC)C1=O` (centres undefined), the inhibition turned out to be 61%.

In the case of `Cc1ccc2[nH]c3c(c2c1)CCCC3NC(=O)CCl` (centres undefined), the inhibition was determined as 96.5%. For the molecule `O=S(=O)(c1cccc(F)c1)N1CCN(c2nc(-c3cccnc3)nc3ccccc23)CC1`, the inhibition is 46.2%. The result for `CN(C)S(=O)(=O)c1cccc(NC(=O)CSc2nc3c(cc2C#N)C(=O)CC(C)(C)C3)c1` reads 60.6%; that for `COc1cc(/C=C/c2ccc3cccc(O)c3n2)ccc1O`, 99.9%. In the case of `CCOC(=O)c1ccc(NC(=O)C2CCCN(S(=O)(=O)c3ccc(F)cc3)C2)cc1` (centres undefined), the inhibition turned out to be 100%. `COc1ccc(S(=O)(=O)N2c3ccccc3OCC2c2ccccc2)cc1` (centres undefined): the inhibition is -3.52%. Under `COc1ccccc1N1CCN(C(=O)c2sc3ncnc(N4CCN(c5ccccn5)CC4)c3c2C)CC1` stands 93.5%. For the molecule `CN(C)CCNc1ccc(CO)c2oc3ccc(O)cc3c(=O)c12`, the inhibition was found to be 101%. With `COc1ccc(CC(N)c2csc(NC(=O)Nc3cc(OC)ccc3OC)n2)cc1` (centres undefined), the inhibition was 98.7%.

`O=C(c1cc(-c2cccs2)nn1-c1ccccc1)N1CCN(S(=O)(=O)c2ccccc2)CC1`: the inhibition was 27.8%. For the molecule `O=C(c1ccccc1)N(C(=O)c1ccccc1)c1ncnc2c1C(c1ccccc1)c1c(ccc3ccccc13)O2` (centres undefined), the inhibition was 28.4%.

Turning to `CNCC[C@@H](Oc1ccc(C(F)(F)F)cc1)c1ccccc1`, the inhibition turned out to be 100%. On to `O=C(c1ccco1)N1CCN(c2ncnc3c2[nH]c2ccc(Br)cc23)CC1`, for which the inhibition is 98.2%. `CCCN1C/C(=C/c2cccc([N+](=O)[O-])c2)C(=O)/C(=C/c2cccc([N+](=O)[O-])c2)C1`: the inhibition came to 30.1%.
